This note sets out measurements from PubChem BioAssay AID588651 (The Scripps Research Institute Molecular Screening Center, 2011).

Activity calls are given as the source filed them. Rule as the data show it: active = inhibition above about 65%; inactive = the rest.

For the assay, the system named is Fam108b. Kind of assay: Fam108b inhibition by ABPP, late-stage follow-up, biochemical, gel-based ABPP, recombinant soluble Fam108b, HTS hits, complex proteome (AID 588651).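 Also: Fam108b spiked into mouse brain membrane proteome.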 The conditions noted are these: FP-rhodamine labeling in proteome, at 20 µM, active compounds read high.
In general, inhibition refers to the change of the read-out against control, counted positive when it falls. For `COc1cccc(-n2c(SCc3cc(=O)oc4cc(O)c(O)cc34)nc3ccccc3c2=O)c1`, the inhibition is 10% (inactive).
Regarding `Oc1nc(Nc2cccc(Cl)c2)sc1/C=C1\C=Nc2ccccc21`, the inhibition is 80% (active).
The result for `COc1ccc(C=NNC(=O)c2ccc(O)cc2)cc1CN1CCCc2ccccc21` reads 40% (inactive).
Take `COc1ccc2ccccc2c1C(O)c1nccn1C` (centres undefined): the inhibition is 0% (inactive).
With `COc1cc2c(cc1NC(=O)Nc1ccccc1)oc1ccccc12`, the inhibition is 0% (inactive).
With `CCc1cc(C(Cc2ccc3ccccc3n2)=NO)c(O)cc1O`, the inhibition is 0% (inactive).
On to `CC1CCN(S(=O)(=O)c2ccc(C(=O)Nc3ccccc3-c3nc4ccccc4[nH]3)cc2)CC1`, for which the inhibition was 0% (inactive).
Regarding `CC1=CC(=O)c2c(O)ccc(O)c2C1=O`, the inhibition is 50% (inactive).
In the case of `Cc1ccnc(N=Cc2nc(-c3ccccc3Br)oc2O)c1` it was 7% (inactive).
As to `CN(C)S(=O)(=O)c1cccc(NC(=O)COC(=O)c2cc(-c3cccc(Br)c3)nc3ccccc23)c1`, the inhibition is 0% (inactive).
In the case of `Oc1ccc(C=NNc2ccnc3cc(Cl)ccc23)c(O)c1O` it was 20% (inactive); in that of `COc1cc(-c2nc(-c3ccc4c(c3)-c3ccccc3S4(=O)=O)c(-c3ccccc3)[nH]2)cc(OC)c1O`, 40% (inactive); in that of `Oc1ccccc1C1Nc2cccc3cccc(c23)N1`, 0% (inactive).
The result for `N=c1oc2cc(O)ccc2cc1C(=O)Nc1ccc(Br)cc1` reads 0% (inactive).
The result for `COc1cccc(C=NNC(=O)c2[nH]c(C)c(C(=O)NN=Cc3cccc(OC)c3O)c2C)c1O` reads 75% (active).
Regarding `Cc1nc2scc(-c3ccc(Cl)cc3)c2c(=O)o1`, the inhibition is 95% (active).
With `Oc1ccc(C=NNc2ccnc3cc(Cl)ccc23)cc1O`, the inhibition is 65% (active).
The result for `O=C(Nc1ccc(N2CCCC2)c(S(=O)(=O)Nc2cccc(C(F)(F)F)c2)c1)c1cccs1` reads 85% (active); that for `COc1cccc2c1C(=O)c1c(O)c3c(c(O)c1C2=O)C[C@@](O)(C(=O)CO)C[C@@H]3O[C@H]1C[C@H](N)[C@H](O)[C@H](C)O1`, 0% (inactive); that for `Cc1[nH]c2c(C)cccc2c1CCNC(=O)c1ccc2c(c1[N+](=O)[O-])C(=O)c1ccccc1C2=O`, 40% (inactive).
In the case of `CC1CCCCN1S(=O)(=O)c1ccc(C(=O)Nc2ccccc2-c2nc3ccccc3[nH]2)cc1` (centres undefined) it was 50% (inactive); in that of `COc1ccc(NC(=S)Nc2ccc3nsnc3c2)cc1`, 0% (inactive).
As for `O=c1oc(-c2ccccc2Cl)nc2ccsc12`, the inhibition was 95% (active).
Take `COc1ccc(S(=O)(=O)/N=C2\C=C(Nc3ccc(O)cc3)C(=O)c3ccccc32)cc1`: the inhibition was 25% (inactive).
On to `CCN(CC)c1ccc(C2Nc3cccc4cccc(c34)N2)c(O)c1`, for which the inhibition was 10% (inactive).
The result for `O=C(Nc1ccc2[nH]c(=S)sc2c1)Nc1ccccc1F` reads 20% (inactive).
In the case of `O=C1C(SCCO)=C(SCCO)C(=O)c2ccccc21` it was 50% (inactive); in that of `Oc1ccc(C2Nc3cccc4cccc(c34)N2)c(O)c1`, 0% (inactive).
In the case of `COc1cccc(C=NNc2nc(Nc3ccc([N+](=O)[O-])cc3)nc(N3CCCC3)n2)c1O` it was 65% (active); in that of `CCn1nc([N+](=O)[O-])c(C(C#N)c2nc3cc(C(F)(F)F)ccc3s2)c(Cl)c1=O` (centres undefined), 0% (inactive); in that of `Nc1cc(C(=O)O)c(N)c2c1C(=O)c1ccccc1C2=O`, 0% (inactive).
As for `CC1(C)CC(=O)C2=C(C1)c1c(ccc3ccccc13)NC2c1cc([N+](=O)[O-])cc([N+](=O)[O-])c1O` (centres undefined), the inhibition was 50% (inactive).
In the case of `O=C(O)CCCNc1cc(N2CCN(C(=O)c3ccco3)CC2)c2noc3c2c1C(=O)c1ccccc1-3` it was 40% (inactive); in that of `Cc1cc(Nc2ccc(Cl)cc2)nc(NCc2ccccc2)n1`, 0% (inactive).
